Common to all, as to assay: log2 fold change, soluble protein after heating vs DMSO (PISA); higher = thermal stabilisation; K562 lysate, 10 uM; active = over 0.2 and 3.5 SD of the protein, either way, in both replicates (recomputed)
Compound in one experiment: CCCS(=O)(=O)Nc1ccc(F)c(C(=O)c2c[nH]c3ncc(-c4ccc(Cl)cc4)cc23)c1F [vemurafenib]
The gist of the method: (§1)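 Following dounce homogenisation of K562 pellets in PBS pH 7.4 with 1 mM MgCl2, crude extract at 1 mg/mL protein was incubated for 30 min with 10 μM compound. Aliquots were then heated for 3 min over 48°C-58°C and pooled, NP-40 was added to 0.5% at 4°C, and soluble protein was recovered as the supernatant at 21,000xg for 90 min. Channel-sum-equalised TMTpro 16plex LC-MS/MS quantified this protein. Each value, from duplicates, is a log-two fold change in thermal stability relative to solvent controls.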

Compound in experiment [1]: CCCS(=O)(=O)Nc1ccc(F)c(C(=O)c2c[nH]c3ncc(Cl)cc23)c1F
The procedure, abridged:
as §1

Compound in a further experiment: CCN(CCCOc1ccc2c(Nc3cc(CC(=O)Nc4cccc(F)c4)[nH]n3)ncnc2c1)CCOP(=O)(O)O [barasertib]
The procedure, abridged:
as §1

Compound in experiment [2]: CC[C@@H]1C(=O)N(C)c2cnc(Nc3ccc(C(=O)NC4CCN(C)CC4)cc3OC)nc2N1C1CCCC1
The procedure, abridged:
as §1

Compound in another experiment: CC[C@@H]1C(=O)N(C)c2cnc(Nc3ccc(C(=O)N[C@H]4CC[C@H](N5CCN(CC6CC6)CC5)CC4)cc3OC)nc2N1C(C)C [volasertib]
The procedure, abridged:
as §1

Compound in experiment [3]: CCn1c(C(=O)N(C2CC2)C2CC2)cc2c3c(ncn3C)c(Nc3cc(C)n(C)n3)nc21
The gist of the method:
as §1

Compound in experiment [4]: CCn1cc(-c2ccnc3[nH]c(-c4cccc(CN(C)C)c4)cc23)c(-c2ccc(NC(=O)N(C)C)cc2)n1
The procedure, abridged:
as §1

Compound in experiment [5]: CN1CCC(CNc2ccc3ncc(-c4cccc(OC(F)(F)F)c4)n3n2)CC1
The gist of the method:
as §1

Compound in a further experiment: CN1CCN(CCOc2cc(OC3CCOCC3)c3c(Nc4c(Cl)ccc5c4OCO5)ncnc3c2)CC1 [saracatinib]
The gist of the method:
as §1

Compound in another experiment: CN1CCN(c2nc(C3=C(c4c[nH]c5ccccc45)C(=O)NC3=O)c3ccccc3n2)CC1 [sotrastaurin]
The procedure, abridged: as §1

The full data set covers some 8,800 targets. This sample favours those with a hit. About 0.5% of all pairs of compound and target were hits. Values without a mark were called inactive.

UniProt Q9Y6H1, sequence (Q9Y6H1 whole entry, looked up): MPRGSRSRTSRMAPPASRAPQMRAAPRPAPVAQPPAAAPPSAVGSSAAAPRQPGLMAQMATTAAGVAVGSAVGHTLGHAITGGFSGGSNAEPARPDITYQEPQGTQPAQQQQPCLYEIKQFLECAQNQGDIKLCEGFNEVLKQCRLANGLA
UniProt P55211, sequence (P55211 whole entry, looked up): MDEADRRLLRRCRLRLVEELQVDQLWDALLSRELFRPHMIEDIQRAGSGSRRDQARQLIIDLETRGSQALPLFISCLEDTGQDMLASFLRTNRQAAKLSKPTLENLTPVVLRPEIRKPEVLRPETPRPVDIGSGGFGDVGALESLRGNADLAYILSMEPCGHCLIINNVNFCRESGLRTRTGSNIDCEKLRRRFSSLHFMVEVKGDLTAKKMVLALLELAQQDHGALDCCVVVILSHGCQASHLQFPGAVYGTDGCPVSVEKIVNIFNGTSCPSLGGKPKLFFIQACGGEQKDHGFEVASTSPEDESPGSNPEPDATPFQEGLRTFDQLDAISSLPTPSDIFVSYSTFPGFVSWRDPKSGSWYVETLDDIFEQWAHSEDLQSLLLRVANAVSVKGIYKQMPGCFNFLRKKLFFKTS
UniProt Q9H257, sequence (Q9H257 whole entry, looked up): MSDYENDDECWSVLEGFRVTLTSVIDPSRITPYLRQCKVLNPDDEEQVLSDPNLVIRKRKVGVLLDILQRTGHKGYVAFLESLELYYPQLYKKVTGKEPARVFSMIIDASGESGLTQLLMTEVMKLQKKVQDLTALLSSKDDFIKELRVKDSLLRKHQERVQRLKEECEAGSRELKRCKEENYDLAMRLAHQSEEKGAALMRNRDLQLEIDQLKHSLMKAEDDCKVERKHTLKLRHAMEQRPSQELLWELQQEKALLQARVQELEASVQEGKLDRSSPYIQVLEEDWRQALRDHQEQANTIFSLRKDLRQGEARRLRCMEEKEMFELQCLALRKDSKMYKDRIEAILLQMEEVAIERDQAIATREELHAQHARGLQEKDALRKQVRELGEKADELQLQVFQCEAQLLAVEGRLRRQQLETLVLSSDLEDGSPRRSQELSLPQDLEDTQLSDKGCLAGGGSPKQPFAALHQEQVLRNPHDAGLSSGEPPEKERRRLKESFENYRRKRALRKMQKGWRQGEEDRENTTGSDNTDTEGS
UniProt Q14839, sequence (Q14839 whole entry, looked up): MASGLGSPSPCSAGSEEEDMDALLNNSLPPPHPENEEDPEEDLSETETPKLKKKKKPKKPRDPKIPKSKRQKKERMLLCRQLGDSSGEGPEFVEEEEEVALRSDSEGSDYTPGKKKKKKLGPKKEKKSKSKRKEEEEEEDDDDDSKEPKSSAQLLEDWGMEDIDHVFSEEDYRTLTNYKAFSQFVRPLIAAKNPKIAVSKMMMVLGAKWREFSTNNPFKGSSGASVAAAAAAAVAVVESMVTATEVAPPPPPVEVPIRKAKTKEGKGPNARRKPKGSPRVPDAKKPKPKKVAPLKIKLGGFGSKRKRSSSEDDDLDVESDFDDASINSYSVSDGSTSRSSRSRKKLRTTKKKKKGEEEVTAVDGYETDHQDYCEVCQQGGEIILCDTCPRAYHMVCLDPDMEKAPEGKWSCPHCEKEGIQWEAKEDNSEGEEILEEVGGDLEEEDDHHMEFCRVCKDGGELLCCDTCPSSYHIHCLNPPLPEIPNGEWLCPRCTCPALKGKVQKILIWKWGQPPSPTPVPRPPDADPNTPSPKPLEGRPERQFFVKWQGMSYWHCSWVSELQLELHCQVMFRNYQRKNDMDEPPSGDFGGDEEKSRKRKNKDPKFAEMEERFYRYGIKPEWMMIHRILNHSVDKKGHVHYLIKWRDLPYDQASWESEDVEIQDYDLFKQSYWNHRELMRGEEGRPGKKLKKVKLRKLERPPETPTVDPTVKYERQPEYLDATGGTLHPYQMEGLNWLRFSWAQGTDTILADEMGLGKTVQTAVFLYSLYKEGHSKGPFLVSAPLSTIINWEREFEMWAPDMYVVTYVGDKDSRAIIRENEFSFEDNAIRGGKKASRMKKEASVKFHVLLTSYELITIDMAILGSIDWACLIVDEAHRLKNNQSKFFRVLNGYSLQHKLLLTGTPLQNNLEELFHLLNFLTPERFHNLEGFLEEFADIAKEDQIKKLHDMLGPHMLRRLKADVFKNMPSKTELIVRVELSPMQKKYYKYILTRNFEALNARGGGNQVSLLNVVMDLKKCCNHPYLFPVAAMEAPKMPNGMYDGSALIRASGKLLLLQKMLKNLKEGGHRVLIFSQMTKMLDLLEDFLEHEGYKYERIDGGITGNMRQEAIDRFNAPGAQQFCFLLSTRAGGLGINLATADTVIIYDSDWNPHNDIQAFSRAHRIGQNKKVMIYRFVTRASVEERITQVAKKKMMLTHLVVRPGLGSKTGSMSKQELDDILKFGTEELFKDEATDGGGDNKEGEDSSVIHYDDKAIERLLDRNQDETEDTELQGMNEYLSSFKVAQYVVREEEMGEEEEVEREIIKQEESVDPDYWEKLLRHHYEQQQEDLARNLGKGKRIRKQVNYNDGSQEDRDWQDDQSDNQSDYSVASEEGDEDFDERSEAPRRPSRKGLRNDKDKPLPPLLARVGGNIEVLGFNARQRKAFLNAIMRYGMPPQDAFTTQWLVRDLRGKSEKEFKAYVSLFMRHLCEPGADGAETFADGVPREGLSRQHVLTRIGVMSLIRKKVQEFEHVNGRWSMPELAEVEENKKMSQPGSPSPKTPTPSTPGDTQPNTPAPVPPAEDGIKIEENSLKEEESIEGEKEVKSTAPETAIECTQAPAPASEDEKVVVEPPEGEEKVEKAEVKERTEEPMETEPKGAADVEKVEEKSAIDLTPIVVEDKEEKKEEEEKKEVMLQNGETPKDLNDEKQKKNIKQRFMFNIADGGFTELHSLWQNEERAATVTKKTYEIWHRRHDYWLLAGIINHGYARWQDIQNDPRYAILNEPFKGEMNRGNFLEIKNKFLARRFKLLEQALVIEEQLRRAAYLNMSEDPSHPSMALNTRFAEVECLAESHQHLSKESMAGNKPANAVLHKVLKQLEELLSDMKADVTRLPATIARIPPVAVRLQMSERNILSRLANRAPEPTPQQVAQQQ
UniProt P27824, sequence (P27824 whole entry, looked up): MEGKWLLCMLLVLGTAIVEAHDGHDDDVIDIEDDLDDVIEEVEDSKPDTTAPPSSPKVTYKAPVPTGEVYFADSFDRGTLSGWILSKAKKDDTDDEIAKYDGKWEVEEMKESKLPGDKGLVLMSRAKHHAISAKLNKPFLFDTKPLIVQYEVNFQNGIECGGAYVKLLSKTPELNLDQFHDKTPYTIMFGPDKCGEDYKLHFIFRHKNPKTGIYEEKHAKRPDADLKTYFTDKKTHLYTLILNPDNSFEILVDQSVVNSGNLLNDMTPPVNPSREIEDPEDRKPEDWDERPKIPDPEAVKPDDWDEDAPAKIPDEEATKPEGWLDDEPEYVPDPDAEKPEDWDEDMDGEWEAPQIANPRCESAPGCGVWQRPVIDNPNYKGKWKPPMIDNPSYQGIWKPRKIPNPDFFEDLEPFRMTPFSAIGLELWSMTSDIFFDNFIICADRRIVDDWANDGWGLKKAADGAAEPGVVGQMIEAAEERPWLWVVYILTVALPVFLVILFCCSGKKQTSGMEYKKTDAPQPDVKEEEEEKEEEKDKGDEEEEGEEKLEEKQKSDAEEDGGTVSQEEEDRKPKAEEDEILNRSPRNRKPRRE
UniProt Q9NSG2, sequence (Q9NSG2 whole entry, looked up): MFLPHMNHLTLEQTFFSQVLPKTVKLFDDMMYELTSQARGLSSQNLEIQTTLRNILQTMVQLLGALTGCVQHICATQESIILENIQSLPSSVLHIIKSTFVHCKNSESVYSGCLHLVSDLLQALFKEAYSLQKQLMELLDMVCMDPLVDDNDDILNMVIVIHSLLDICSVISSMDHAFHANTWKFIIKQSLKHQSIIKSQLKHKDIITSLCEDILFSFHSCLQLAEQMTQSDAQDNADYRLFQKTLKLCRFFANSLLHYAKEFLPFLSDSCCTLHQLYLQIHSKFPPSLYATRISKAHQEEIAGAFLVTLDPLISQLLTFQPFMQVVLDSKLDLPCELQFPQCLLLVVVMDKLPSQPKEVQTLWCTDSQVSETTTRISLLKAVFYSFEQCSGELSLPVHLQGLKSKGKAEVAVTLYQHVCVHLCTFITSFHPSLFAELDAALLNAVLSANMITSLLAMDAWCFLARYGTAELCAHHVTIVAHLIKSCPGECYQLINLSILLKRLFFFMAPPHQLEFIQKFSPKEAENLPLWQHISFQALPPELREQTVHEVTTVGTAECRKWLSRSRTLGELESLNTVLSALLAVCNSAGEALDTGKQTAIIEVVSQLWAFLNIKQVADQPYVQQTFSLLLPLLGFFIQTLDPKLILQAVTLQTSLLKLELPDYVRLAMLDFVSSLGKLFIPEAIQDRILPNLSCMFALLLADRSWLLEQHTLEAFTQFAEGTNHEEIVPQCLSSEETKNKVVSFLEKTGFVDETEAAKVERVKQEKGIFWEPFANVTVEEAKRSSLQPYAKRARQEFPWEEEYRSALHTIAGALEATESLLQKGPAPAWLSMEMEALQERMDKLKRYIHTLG
UniProt P18859, sequence (P18859 whole entry, looked up): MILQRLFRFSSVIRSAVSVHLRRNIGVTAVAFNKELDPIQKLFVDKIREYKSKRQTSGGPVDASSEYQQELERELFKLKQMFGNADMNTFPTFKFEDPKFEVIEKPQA
UniProt P49918, sequence (P49918 whole entry, looked up): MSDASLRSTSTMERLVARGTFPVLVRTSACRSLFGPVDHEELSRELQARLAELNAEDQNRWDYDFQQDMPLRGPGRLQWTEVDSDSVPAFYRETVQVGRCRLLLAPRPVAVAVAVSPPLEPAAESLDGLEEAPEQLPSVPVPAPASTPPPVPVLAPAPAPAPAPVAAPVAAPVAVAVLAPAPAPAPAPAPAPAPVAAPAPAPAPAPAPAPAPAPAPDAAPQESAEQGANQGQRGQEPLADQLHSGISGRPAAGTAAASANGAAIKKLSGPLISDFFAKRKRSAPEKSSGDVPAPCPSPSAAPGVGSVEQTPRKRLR

Regarding CANX isoform 2 (UniProt P27824), the log2 fold change was 0.015 in the experiment with vemurafenib; -0.012 in experiment [1]; -0.015 in the experiment with barasertib; 0.061 in experiment [2]; 0.033 with volasertib; -0.014 in experiment [3]. Moreover, the log2 fold change is -0.074 in [4], 0.034 in [5], 0.001 with saracatinib and 0.036 in the experiment with sotrastaurin.

In the case of CASP9 (UniProt P55211), the log2 fold change in the experiment with vemurafenib was -0.017; in [1] it was 0.001; in the experiment with barasertib, -0.002; in [2], 0.025; with volasertib, 0.029; in experiment [3] it was -0.061. Also, the log2 fold change is -0.013 in experiment [4], 0.005 in [5], 0.003 with saracatinib and 0.045 in the experiment with sotrastaurin.

As for C1orf112 (UniProt Q9NSG2), the log2 fold change was 0 with vemurafenib; 0.006 in experiment [1]; -0.04 in the experiment with barasertib; -0.065 in experiment [2]; 0.034 in the experiment with volasertib; 0.037 in [3]. In addition, the log2 fold change in [4] is 0.171; in experiment [5], -0.059; with saracatinib, 0.065; with sotrastaurin, 0.025.

For the target BRAT1 (UniProt Q6PJG6), the log2 fold change was 0.011 with vemurafenib; -0.014 in experiment [1]; 0.042 with barasertib; -0.086 in experiment [2]; -0.046 in the experiment with volasertib; 0.055 in [3]. Besides, the log2 fold change in experiment [4] is -0.023; in [5] it was -0.007; in the experiment with saracatinib it was 0.016; with sotrastaurin, 0.037.

In the case of CHD4 isoform 2 (UniProt Q14839), the log2 fold change is 0 in the experiment with vemurafenib; 0.002 in experiment [1]; 0.028 with barasertib; -0.003 in experiment [2]; -0.002 with volasertib; 0.022 in experiment [3]. Moreover, the log2 fold change in experiment [4] is -0.054; in [5], -0.017; in the experiment with saracatinib it was 0.002; in the experiment with sotrastaurin it was 0.02.

With CARD11 (UniProt Q9BXL7), the log2 fold change with vemurafenib was 0.088; in [1] it was 0.012; with barasertib it was -0.075; in experiment [2], -0.087; with volasertib, -0.071; in experiment [3], 0.082. Further, the log2 fold change in experiment [4] is -0.024; in experiment [5] it was -0.014; with saracatinib, 0.063; in the experiment with sotrastaurin, 0.002.

In the case of ATP9B (UniProt O43861), the log2 fold change in the experiment with vemurafenib was -0.046; in experiment [1], 0.02; with barasertib, -0.024; in [2] it was -0.081; with volasertib, -0.051; in experiment [3], -0.015. Besides, the log2 fold change was -0.07 in experiment [4], 0.189 in experiment [5], 0.046 in the experiment with saracatinib and -0.071 in the experiment with sotrastaurin.

With BCAR1 isoform 6 (UniProt P56945), the log2 fold change in the experiment with vemurafenib was 0.038; in experiment [1], 0.018; with barasertib it was 0.015; in experiment [2], -0.065; with volasertib, -0.018; in [3], -0.003. Moreover, the log2 fold change is 0.064 in [4], -0.012 in experiment [5], 0.032 with saracatinib and -0.038 with sotrastaurin.

Consider CARD9 (UniProt Q9H257), for which the log2 fold change with vemurafenib is 0.03; in experiment [1], 0.026; with barasertib it was 0.008; in experiment [2], 0.068; in the experiment with volasertib, -0.001; in experiment [3], 0.011. The log2 fold change in experiment [4] was -0.036; in experiment [5] it was 0.013; with saracatinib, 0.014; in the experiment with sotrastaurin, -0.01.

As to CELF2 isoform 3 (UniProt O95319), the log2 fold change with vemurafenib is 0.082; in experiment [1], 0.013; in the experiment with barasertib, 0.031; in experiment [2], 0.096; with volasertib, -0.05; in [3] it was 0.001. Further, the log2 fold change in experiment [4] is 0.074; in experiment [5], -0.095; with saracatinib it was 0.021; with sotrastaurin, -0.023.

In the case of AURKAIP1 (UniProt Q9NWT8), the log2 fold change was 0.043 with vemurafenib; -0.124 in experiment [1]; 0.055 with barasertib; 0.071 in [2]; 0.043 in the experiment with volasertib; -0.129 in experiment [3]. In addition, the log2 fold change in experiment [4] was -0.027; in experiment [5] it was 0.129; with saracatinib, 0.023; in the experiment with sotrastaurin, -0.055.

Take CCDC22 (UniProt O60826): the log2 fold change with vemurafenib was -0.054; in experiment [1], 0.026; with barasertib it was 0.052; in experiment [2], -0.053; with volasertib it was -0.013; in [3] it was 0.026. For the same target, the log2 fold change is -0.027 in experiment [4], -0.01 in experiment [5], 0.01 with saracatinib and 0.028 with sotrastaurin.

With ATP5PF isoform 2 (UniProt P18859), the log2 fold change with vemurafenib is 0.083; in experiment [1], -0.023; with barasertib, 0.064; in experiment [2], 0.076; with volasertib it was 0.133; in experiment [3], 0.076. Also, the log2 fold change in experiment [4] is 0.663 (active); in [5] it was -0.205; in the experiment with saracatinib it was -0.024; with sotrastaurin, -0.067.

Turning to CHCHD2 (UniProt Q9Y6H1), the log2 fold change in the experiment with vemurafenib was 0.076; in experiment [1] it was -0.025; with barasertib it was 0.011; in experiment [2], 0.102; in the experiment with volasertib, 0.086; in experiment [3] it was 0.108. In addition, the log2 fold change in experiment [4] was 0.16; in experiment [5] it was -0.094; with saracatinib, -0.011; with sotrastaurin, 0.054.

On to CDKN1C (UniProt P49918), for which the log2 fold change with vemurafenib was -0.275; in [1] it was -0.003; with barasertib, -0.041; in experiment [2], 0.027; with volasertib, -0.066; in [3], 0.019. Besides, the log2 fold change in experiment [4] was 0.073; in experiment [5], 0.03; with saracatinib, -0.14; in the experiment with sotrastaurin, -0.054.

The record behind these values is the supplement of paper PMC10849652.
